Sampled rows, rich in hits. Any-hit rate of the full collection: about 3.7%.
PfHsp90 set2: growth inhibition of PfHsp90-expressing yeast, primary screen, antimalarial PfHsp90 inhibitor project, S. cerevisiae, BacTiter-Glo luminescence, single point, set 2 | inhibition, % at 9.4 µM | 310,000 compounds, 0.32% hits | BacTiter-Glo ATP, 48 h; yeast lacking PDR1 and PDR3 efflux regulators;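 active means every replicate shows inhibition above about 80%, whatever the replicate mean, limit read from the data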;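 further: 0% = DMSO neutral controls and 100% = 20 µM radicicol positive controls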
tim10-1 inh: growth inhibitors of tim10-1 mutant yeast, primary screen, luminescence, uHTS. S. cerevisiae tim10-1 ts strain growth, BacTiter-Glo, 24 h. AID 463190, 2010. 330,000 compounds, 2.2% hits. inhibition, % at 20 µM;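 active means inhibition of at least 40%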;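 further: mutant grown at 25 °C; 0% = DMSO wells with yeast and 100% = wells holding no yeast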
TIM10 inh: growth inhibitors of isogenic TIM10 control yeast, primary screen, counter-screen for tim10-1 yeast inhibitor project, luminescence, uHTS; S. cerevisiae TIM10 strain growth, BacTiter-Glo luminescence, 24 h; inhibition, % at 10 µM; 330,000 compounds, 1.4% hits; AID 463195, 2010;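 active means inhibition of 40% or more at the single tested concentration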;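 further: wild-type TIM10 isogenic control strain grown at permissive 25 °C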
V-ATPase pH: regulators of yeast V-ATPase proton pumping, primary screen, pHLuorin cytosolic pH fluorescence. S. cerevisiae. response, % at 10 µM. 350,000 compounds, 0.37% hits. AID 504577, 2011; in the data active means response mostly above about 7.3%, no sharp cut-off; inactive means mostly below about 5.4%; further: actives read high
tim23-1 inh: growth inhibitors of tim23-1 mutant yeast, primary screen, luminescence, uHTS; 330,000 compounds, 1.3% hits; inhibition, % at 20 µM; S. cerevisiae tim23-1 growth, BacTiter-Glo luminescence, 24 h;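 active means growth inhibition of the mutant yeast at or above 50%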;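 further: temperature-sensitive mutant grown at 25 °C; plate controls were DMSO-treated mutant yeast for no effect and medium wells lacking yeast for full effect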
tim10-1 confirm: growth inhibitors of tim10-1 mutant yeast, confirmation, single concentration, luminescence, S. cerevisiae; shares compounds with tim10-1 inh; S. cerevisiae tim10-1 ts strain growth, BacTiter-Glo, 24 h; inhibition, % at 20 µM; 7,400 compounds, 56% hits; AID 463213, 2010;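 active means inhibition of yeast growth at or above a set limit in either of two repeat tests at 20 µM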;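 further: tim10-1 mutant grown at permissive 25 °C to find synthetic lethal compounds; 0% = DMSO yeast wells and 100% = medium wells without yeast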
* hit, by the source's call; ? = inconclusive; / = no result given.

SMILES	PfHsp90 set2	tim10-1 inh	TIM10 inh	V-ATPase pH	tim23-1 inh	tim10-1 confirm
CN(C)C(=O)c1ccc(N/C=C(\C=O)c2nc3ccccc3o2)cc1	11.2	11.2	8.0	-0.6	2.2	/
Cc1cc(Cl)ccc1NC(=S)N1CCN(Cc2ccccc2)CC1	-2.2	25.6	24.4	0.2	33.4	/
CN(C)/C=C/C(=O)c1ccc(Oc2ccccc2)cc1	101.2*	21.3	12.7	0.1	33.2	/
CC(C)(O)C#Cc1ccc(CN2CCCC(CNC(=O)c3ccco3)C2)cc1 (configuration not stated)	-5.3	-11.1	6.9	-2.4	-4.7	/
COc1ccccc1Nc1nc(Cl)c(C=O)s1	/	36.7	36.0	-2.8	38.7	/
Cc1cccc2c1nc(-c1ccccc1)n1cnnc21	/	40.3*	0.1	1.5	25.7	23.5
Cc1c(Br)c([N+](=O)[O-])nn1C(C)C(=O)N1CCCc2ccccc21 (configuration not stated)	-3.9	40.1*	30.1	-0.2	41.6	37.0*
COc1ccc(NC(=O)C2CCCN(c3ncnc4onc(-c5ccc(F)cc5)c34)C2)cc1 (configuration not stated)	5.3	42.2*	4.5	1.0	31.6	-7.1
OC(Cc1ccnc2ccccc12)C(Cl)(Cl)Cl (configuration not stated)	1.6	/	/	0.4	/	/
COc1ccccc1C(=O)N1CCN(c2nc3cc(C)c(C)cc3cc2C#N)CC1	-56.6	43.0*	29.3	2.0	34.4	24.4
C=C(C)COc1ccc(-c2[nH]ncc2Oc2ccc(OC)cc2)c(O)c1	?	-15.5	28.5	1.4	43.5	/
O=C(O)CCC(=O)Nc1ccc(F)cc1	?	-3.5	10.6	0.6	6.3	/
C=C(C)CNC(=S)N/N=C1\CCCCc2ccccc21	-27.2	55.1*	34.7	0.3	39.7	41.0*
CCN(CC)C(=O)C1CCN(S(=O)(=O)c2c(C)noc2/C=C/c2cccc(C)c2)CC1	-6.2	41.2*	15.7	-3.7	33.6	9.7
CCn1c(=O)n(CC)c2cc(N3CCCC3)c(NC(=O)c3cccc(OC)c3)cc21	12.5	46.6*	5.8	-2.6	35.5	-7.5
Cn1nnc(NC(=S)NC(=O)c2ccc3ccccc3c2)n1	/	/	/	3.4	/	/
CCOC(=O)c1ccc(N=c2scc(C)n2CC)cc1	-4.5	42.9*	9.9	-2.1	32.7	22.2
CCn1c2ccccc2c2nnc(SCc3ccccc3)nc21	-14.4	44.0*	8.7	-2.0	36.5	26.7
O=C(CC1CS(=O)(=O)CC1CC(=O)Oc1ccccc1F)Oc1ccccc1F (configuration not stated)	-9.4	44.2*	15.1	5.5	34.0	22.0
CCc1ccc(S(=O)(=O)N2CCN(c3ccccc3OC)CC2)cc1	-8.4	14.8	3.0	5.1	21.7	/
COc1cc(/C=N/NC(=O)Nc2ccccc2)ccc1OC(C)=O	-35.8	12.7	19.5	-0.5	14.1	/
Cc1ccc(C)c(N2CCN(C(=O)c3ccc(CS(=O)Cc4ccc(Cl)cc4)o3)CC2)c1 (configuration not stated)	11.0	46.2*	4.5	0.9	15.9	-3.5
O=C(Nc1scc(-c2ccccc2)c1C(=O)O)c1ccccc1Cl	34.0	7.5	-12.8	-1.1	17.3	/
CCOCCn1ccc2c(OCC(=O)NCCc3ccc(OC)c(OC)c3)cccc2c1=O	-11.9	16.7	9.4	0.5	16.4	/
CC1OC(CC(=O)O)CC2=C1C(=O)c1c(O)cccc1C2=O (configuration not stated)	106.0*	/	/	116.6*	/	/
SMILES	PfHsp90 set2	tim10-1 inh	TIM10 inh	V-ATPase pH	tim23-1 inh	tim10-1 confirm
Brc1cc(Br)c2ncnc(N3CCCCC3)c2c1	-4.2	45.7*	2.4	0.6	47.5	12.4
COc1cc(Nc2nc3c(N)cc(C(F)(F)F)cc3nc2-c2ccccc2)cc(OC)c1OC	-1.3	/	/	3.8	/	/
Cc1ccccc1C(=O)NCC(=O)O	18.2	18.5	10.3	-0.3	9.8	/
C/C(=N\NC(=S)NC(C)C)c1ccc(-n2ccnc2)cc1	/	42.8*	22.4	0.9	34.1	20.0
Cc1ccc(N2C(=O)C3C4C=CC(CNC(=S)Nc5cccc(Cl)c5)(O4)C3C2=O)cc1 (configuration not stated)	104.9*	43.6*	35.9	2.5	30.1	49.5*
CCOC(=O)CCCCCC(=O)Nc1ccc2c(c1)C(=O)N([C@@H](C)CO)C[C@H](C)[C@H](CN(C)C(=O)Nc1ccc(F)cc1)OCCCC[C@H](C)O2	/	/	/	-1.9	/	/
CCc1cc2c3c(c(=O)oc2cc1O)CCCC3	-15.3	40.6*	39.1	0.1	38.6	11.7
COc1ccc(CN2CCc3ccccc3C2)cc1Br	-13.5	13.4	-6.0	2.9	17.4	/
O=C(NCc1ccncc1)c1cccc(S(=O)(=O)NCc2ccccc2)c1	6.9	-13.9	-1.7	-1.7	-11.2	/
Cc1ccc(C(=O)N2CCc3ccccc3C2)cc1S(=O)(=O)N1CCOCC1	10.0	27.8	11.8	5.9	30.7	/
COc1cccc(-c2nc3ccccc3s2)c1	/	22.8	11.5	5.2	24.0	/
CCN(c1nc(C)cc(OC)n1)S(=O)(=O)c1ccccc1	21.1	40.4*	3.2	2.7	33.1	19.5
COc1cccc(NC(=O)COc2cccc3c2CCNC3=O)c1	/	-13.2	3.8	-1.7	0.7	/
CC1=NN(c2ccccc2)C(=O)/C1=C\c1c(C)[nH]n(-c2ccccc2)c1=O	-14.3	11.9	10.6	-0.7	6.6	/
Cc1ccc(Cl)cc1N1CCN(C(=O)C2(S(=O)(=O)c3ccc(Cl)cc3)CC2)CC1	/	40.4*	30.0	-0.6	27.0	27.1
O=C(N/N=C/c1cc(Cl)c(O)c(Cl)c1)c1cc2c(ccc3ccccc32)o1	95.1*	33.4	-14.4	-0.2	46.7	/
CN(Cc1ccccc1)C(=O)CN1CCN(S(=O)(=O)c2ccccc2F)CC1	/	/	/	0.5	/	/
CN1CCN(C(=O)c2ccc(CS(=O)Cc3ccc(Cl)cc3)o2)CC1 (configuration not stated)	-5.4	6.9	-4.9	1.8	11.3	/
